From PubChem BioAssay AID540326 (Broad Institute, 2011)
The list shows a part of the results. Unmarked numbers belong to inactive results. Active and inactive are the calls of the source.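 The calls were made as follows: active = quenching, a falling signal, with AC50 below a set limit tied to the top valid dose (actives reach about 32 µM in these data); inconclusive = no clear call, values can overlap the other calls; inactive = rising signal, and the rest.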

assay: DiI-HDL fluorescence quenchers, cell-free, dose response, artefact control for SR-BI HDL uptake inhibitor project, biochemical, cherry-pick samples, plate reader fluorescence (AID 540326); conditions: 30 min; AC50: cell-free DiI-HDL fluorescence quenching; series mostly up to 35 µM; activity change, negative = quenching: at the top concentration

Compound | activity change, negative = quenching [%] | AC50
O=C(Nc1cccc(NC(=O)N2CCN(c3ccccc3)CC2)c1)N1CCN(c2ccccc2)CC1 | -11 | –
CCCOC(=O)c1[nH]c2c(c1C)C(=O)CC(c1cc(OC)c(OC)c(OC)c1)C2 (centres undefined) | -1 | –
COc1cccc(N(CC(=O)NC2CCCC2)C(=O)Cn2nnc(-c3ccc(C)cc3)n2)c1 | -2.78 | –
O=c1cc(N2CCCCC2)c(-c2ccccc2)nn1Cc1cccc(F)c1 | 0.392 | –
CCOc1ccc(NC(=O)CN2CCN(CC(=O)Nc3ccc(OC)cc3)CC2)cc1 | -4.99 | –
CCCCC(=O)Nc1nc(C)c(-c2csc(Nc3ccc(Cl)cc3)n2)s1 | – | 1930 nM (active)
CCCC(=O)N1c2ccc(-c3csc(N)n3)cc2CC1C (centres undefined) | -13 | –
O=C(NC1CC2CCCC(C1)N2C(=O)N1CCCCC1)C1CCCCC1 (centres undefined) | -1.48 | –
CCCOC1CCCN(C(=O)c2cc(COc3cncc(Cl)c3)on2)C1 (centres undefined) | -2.62 | –
COC(=O)C1=CN(c2ccc(F)c(F)c2)C=C(C(=O)OC)C1c1ccc([N+](=O)[O-])cc1 | -8.39 | –
CC(C)OCCCNC(=O)c1ccc(C2SCC(=O)N2Cc2ccco2)cc1 (centres undefined) | 3.09 | –
CCOc1ccc(OCCSc2nc3ccccc3n2CC(=O)O)cc1 | -2.93 | –
C=CCCC(=O)Nc1nc(C)c(-c2csc(Nc3ccc(Cl)cc3)n2)s1 | – | 2190 nM (active)
Cc1cc(NC(=O)Nc2ccccc2)n(-c2ccccc2)n1 | -2.27 | –
O=C(Nc1cccc(NC(=O)c2ccccc2[N+](=O)[O-])c1)c1ccccc1Cl | -13.8 | –
O=C(Nc1ccc(-c2csc(Nc3cccc(C(F)(F)F)c3)n2)cc1)c1cccc(C(F)(F)F)c1 | – | 435 nM (active)
CCCC(=O)Nc1ccc(Cl)c(NC(=O)c2ccc(Br)o2)c1 | -0.557 | –
Cc1cccc(N2CCN(C(=O)CN(C)S(=O)(=O)c3ccc4c(c3)CCC(=O)N4)CC2)c1C | -1.63 | –
CCOC(=O)c1[nH]c2c(c1-c1ccccc1)C(=O)CC(c1ccc(Cl)cc1)C2 (centres undefined) | -0.468 | –
